Compound activity deposited in PubChem BioAssay by National Center for Advancing Translational Sciences (NCATS).
Sampled rows, rich in hits. Any-hit rate of the full collection: about 19%.
HT1080NT lethal – qHTS for induction of synthetic lethality in tumor cells producing 2HG: qHTS for the HT-1080-NT fibrosarcoma cell line | HT-1080-NT fibrosarcoma viability, CellTiter-Glo ATP luminescence, 48 h | Potency, µM (doses to about 46.1 µM), hits mostly cytotoxic | actives 1.6% (n = 360,000) | AID 686970, 2013;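 note: NT is the 2HG producing partner of a matched IDH1 knockdown line; nearly all actives have a fitted effect of over 55% in size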
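Fibrosarcoma NT cells, 750 per well in 5% FBS RPMI, were exposed to compound for 48 hours. Viability: CellTiter-Glo luminescence.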
KB-V1 MDR tox – qHTS assay for MDR1-selective chemotherapeutics: Primary screen using the drug-selected MDR subline cells KB-V1; KB-V1 MDR cells viability, CellTiter-Glo, 72 h; Potency, µM (titrated, usually from 46.1 µM), usual class: cytotoxic; actives 3.4% (n = 400,000); note: nearly all actives have a fitted effect of over 60% in size
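Cytotoxicity toward P-gp-expressing KB-V1 cells was determined as loss of CellTiter-Glo luminescence after 72 h at 37 degrees C. Compounds were tested in quantitative HTS format across a concentration range, with curves fitted to normalized data.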
HT1080 IDH1KD tx – qHTS for induction of synthetic lethality in tumor cells producing 2HG: qHTS for the HT-1080-IDH1KD cell line. HT-1080 IDH1 knockdown viability, ATP luminescence, 48 h. Potency, µM (series often up to 46.1 µM), most hits filed as cytotoxic. actives 2% (n = 360,000)
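Assay cells: HT-1080 with IDH1 knockdown, 750 per well, RPMI/5% FBS. Exposure: 48 h at 37 °C following 2 h pre-incubation. Read: CellTiter-Glo luminescence; fitted concentration-response, curve class assigned.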
TDP1 cell CPT – qHTS for Inhibitors of human tyrosyl-DNA phosphodiesterase 1 (TDP1): qHTS in cells in presence of CPT | chicken DT40 Tdp1-/-;hTDP1 cells + 20 nM CPT, ATP luminescence, 48 h | Potency, µM (top dose mostly 46.2 µM), usual class: inhibitors | actives 12% (n = 420,000) | AID 686979, 2013; note: nearly all actives have a fitted effect of over 55% in size
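Chicken DT40 Tdp1-/- cells complemented with human TDP1, 400 cells/well, exposed to compounds plus 20 nM camptothecin for at least 48 h at 37 C; viability read as ATP content by CellTiter-Glo luminescence.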
KB-3-1 tox – qHTS assay for MDR1-selective chemotherapeutics: Primary screen using the parental adenocarcinoma cell KB-3-1 | KB-3-1 viability, CellTiter-Glo ATP luminescence, 72 h | Potency, µM (highest dose often 46.1 µM), most hits filed as cytotoxic | actives 1.4% (n = 400,000) | AID 1347075, 2019; note: nearly all actives have a fitted effect of over 60% in size
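Luminescent ATP read-out (CellTiter-Glo) measures survival of drug-naive KB-3-1 cells after 72 h compound exposure at 37 °C. Titration series was screened from lowest to highest concentration, with DMSO vehicle plates as background controls.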
DT40 TDP1 no CPT – qHTS for Inhibitors of human tyrosyl-DNA phosphodiesterase 1 (TDP1): qHTS in cells in absence of CPT | DT40 Tdp1-/- hTDP1 cells, no CPT, ATP luminescence, 48 h | Potency, µM (titrated, usually from 46.2 µM), hits mostly inhibitors | actives 15% (n = 420,000) | AID 686978, 2013; note: nearly all actives have a fitted effect of over 55% in size
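A cellular qHTS used chicken DT40 cells lacking endogenous Tdp1 but carrying stably transfected human TDP1. Compounds were applied without camptothecin, and cell growth kinetics were judged by ATP-dependent luminescence after ≥48 hr.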
Large screens that a line does not name were inactive; ! = not confirmed by another sample. Calls come from the whole dose curve; as a rule, active = well fitted curve in the direction sought with a large enough effect; inconclusive = small, poorly fitted or top-dose-only effect, or another doubt; inactive = no such curve, though single readings can be large; an effect the other way counts as inactive or inconclusive.

C[C@H]1CCC/C=C/[C@@H]2C[C@H](O)C[C@H]2[C@H](O)/C=C/C(=O)O1	HT1080NT lethal 0.411µM, KB-V1 MDR tox 0.581µM, HT1080 IDH1KD tx 0.0065µM, TDP1 cell CPT 0.581µM, KB-3-1 tox 0.0651µM, DT40 TDP1 no CPT 0.651µM
CCOC(=O)C(O)(c1ccc(N(CC)C(=O)OC)cc1)C(F)(F)F (stereo not given)	KB-V1 MDR tox 20.6µM
CN(Cc1c[nH]c2ccccc12)C1CCCCC1	KB-V1 MDR tox inconclusive, TDP1 cell CPT 0.411µM, KB-3-1 tox inconclusive, DT40 TDP1 no CPT 1.16µM
Cn1c(O)c(/C=C2\N=c3ccccc3=C2CCNC(=S)NC2CC2)c(=O)n(C)c1=O	TDP1 cell CPT 14.6µM, DT40 TDP1 no CPT 23.1µM
N#CCn1c(CCl)nc2ccccc2c1=O	TDP1 cell CPT 4.61µM, KB-3-1 tox inconclusive, DT40 TDP1 no CPT 2.59µM
NC(N)=N/N=C/c1cn(-c2ccccc2)nc1-c1cccs1	KB-V1 MDR tox inconclusive, TDP1 cell CPT 10µM, DT40 TDP1 no CPT 10µM
Cc1ccc(NC(=O)CN2C(=O)CN=C(c3ccccc3)c3ccccc32)cc1	TDP1 cell CPT inconclusive, DT40 TDP1 no CPT inconclusive (no result: HT1080NT lethal, HT1080 IDH1KD tx)
CCCCC[C@@H]1CCCCC[C@H](O)C[C@@H](O)[C@@H](O)/C=C/C(=O)O1	KB-V1 MDR tox inconclusive, TDP1 cell CPT inconclusive, DT40 TDP1 no CPT inconclusive
CC(O)(CS(=O)(=O)c1cccc(C(F)(F)F)c1)C(=O)Nc1cccc(C(F)(F)F)c1 (stereo not given)	HT1080 IDH1KD tx inconclusive, TDP1 cell CPT inconclusive, DT40 TDP1 no CPT inconclusive
Cc1cccn2c(=O)c3c(nc12)N1CCC(Cc2ccccc2)CC1C1(C3)C(=O)N(C)C(=O)N(C)C1=O (stereo not given)	KB-V1 MDR tox inconclusive, TDP1 cell CPT 18µM, DT40 TDP1 no CPT inconclusive
Cc1cccc(Cn2cccc(C(=O)Nc3nnc(C)s3)c2=O)c1	none (no result: HT1080NT lethal, HT1080 IDH1KD tx)
COC1=C(OC)[C@]23CCc4ccc(OC)c(OC)c4[C@]2(CCN3C)CC1=O	none
CC(NC(=O)N1CC1(C)C)c1ccccc1 (stereo not given)	none
Cc1ccc(S(=O)(=O)N2CC3CC(C2)c2cccc(=O)n2C3)cc1 (stereo not given)	none
CCN1c2nc3ccccn3c(=O)c2CC2(C(=O)N(C)C(=O)N(C)C2=O)C1C (stereo not given)	KB-V1 MDR tox 16µM
c1cc(CN2CCC3(CCNCC3)CC2)ccn1	none (no result: HT1080NT lethal, KB-V1 MDR tox, HT1080 IDH1KD tx, KB-3-1 tox)
O=C(O)C1C2c3ccccc3C(O)C1(C(=O)O)c1ccccc12 (stereo not given)	none
COc1c(C)cc(C(=O)C2CCCN(Cc3cccc(O)c3)C2)cc1C (stereo not given)	TDP1 cell CPT inconclusive, DT40 TDP1 no CPT inconclusive
CC(NCc1ccccc1Cl)C(O)c1ccccc1 (stereo not given)	KB-V1 MDR tox inconclusive
COc1c(C)cc(C(=O)C2CCCN(C3CCOCC3)C2)cc1C (stereo not given)	none
Cc1ccccc1C1CC(=O)Nc2ccc3ccccc3c21 (stereo not given)	KB-V1 MDR tox inconclusive, TDP1 cell CPT 12µM, KB-3-1 tox inconclusive, DT40 TDP1 no CPT 12µM (no result: HT1080NT lethal, HT1080 IDH1KD tx)
Cc1cc(C)c(Cn2c3ccccc3c3cnn(CC(=O)NCc4ccc(Cl)cc4)c(=O)c32)c(C)c1	TDP1 cell CPT inconclusive, DT40 TDP1 no CPT 23.1µM (no result: HT1080NT lethal, HT1080 IDH1KD tx)
CCC1(c2ccc(C)cc2)C(=O)NC(=S)NC1=O	none
CC(=O)OCC(=O)C1CCC2C3CC=C4CC(O)CC[C@@]4(C)C3CC[C@]12C (stereo not given in full)	none (no result: HT1080NT lethal, KB-V1 MDR tox, HT1080 IDH1KD tx, KB-3-1 tox)
Cc1ccc(Cn2nnnc2CN2CCC(n3nnc4cc(C(F)(F)F)ccc43)CC2)cc1	HT1080NT lethal inconclusive, KB-V1 MDR tox inconclusive, HT1080 IDH1KD tx inconclusive, TDP1 cell CPT inconclusive, DT40 TDP1 no CPT 20.6µM
CCN(CC)C(=O)Oc1ccc2cc(Br)ccc2c1	DT40 TDP1 no CPT inconclusive
CC(C)NP(=O)(NC(C)C)OP(=O)(NC(C)C)NC(C)C	none
c1ccc2c(CNC3CCCCC3)c[nH]c2c1	HT1080NT lethal inconclusive, HT1080 IDH1KD tx inconclusive, TDP1 cell CPT 2.51µM, KB-3-1 tox inconclusive, DT40 TDP1 no CPT 6.31µM
CN1CCN(CC(=O)Nc2ccc(Cl)cc2C(=O)c2ccccc2)CC1	DT40 TDP1 no CPT inconclusive
NC(Cc1cc(O)c(O)cc1O)C(=O)O (stereo not given)	TDP1 cell CPT 5µM, KB-3-1 tox inconclusive, DT40 TDP1 no CPT 6.3µM (no result: HT1080NT lethal, HT1080 IDH1KD tx)
CC(O)(CS(=O)(=O)c1ccc(F)cc1)C(=O)Nc1ccc(C#N)c(C(F)(F)F)c1 (stereo not given)	TDP1 cell CPT 15µM, DT40 TDP1 no CPT 10.6µM (no result: HT1080NT lethal, KB-V1 MDR tox, HT1080 IDH1KD tx, KB-3-1 tox)
